Test results reported in the supplement of paper PMC11026393.

Test system: H1299
Assay: difference in mean normalized H2B-mRuby nuclear fluorescence intensity relative to DMSO control (normalized intensity difference (DMSO = 0)); higher = stronger increase in transgene reporter fluorescence
Details: 24 h
Protocol: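 Cancer cell lines stably expressing H2B-mRuby2 from a lentiviral PGK promoter were treated with each drug for 24 h and imaged on a Leica DMI8 (ex 541-551 / em 565-605 nm). Nuclei were segmented in CellProfiler. The value is the difference in mean per-nucleus normalized H2B-mRuby intensity versus DMSO-treated cells (about 3 repeats x 4 fields). Doxorubicin is itself fluorescent. Dasatinib is in nM.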

How did the difference (concentration: 0.05) turn out when `O=C(NOC[C@H](O)CO)c1ccc(F)c(F)c1Nc1ccc(I)cc1F` (concentration unit: uM) was run?
The difference was -0.0791.

And the difference (concentration: 0.1)?
Its difference is -0.114.

What about the difference (concentration: 0.25) of the same molecule?
Its difference is -0.172.

What about the difference (concentration: 1) of the same molecule?
Its difference is -0.174.

And the difference (concentration: 5)?
Its difference is -0.199.

What does the source list for `O=C(Nc1ccc2[nH]nc(-c3ccncc3)c2c1)[C@@H]1CCN(CC(=O)N2CCN(c3ccc(-c4ncccn4)cc3)CC2)C1` (concentration unit: uM)?
difference (concentration: 0.05): -0.0926; difference (concentration: 0.1): -0.0835; difference (concentration: 0.25): -0.13; difference (concentration: 1): -0.131; difference (concentration: 5): -0.0355

With `COc1cc(Nc2c(C#N)cnc3cc(OCCCN4CCN(C)CC4)c(OC)cc23)c(Cl)cc1Cl` (concentration unit: uM) as the molecule, how does the difference (concentration: 0.25) read?
The difference was -0.202.

And the difference (concentration: 1)?
The difference was -0.134.

What about the difference (concentration: 2.5) of the same molecule?
The difference was -0.0971.

What about the difference (concentration: 5) of the same molecule?
Its difference is -0.166.

And the difference (concentration: 20)?
Its difference is -0.0502.

For `C[C@@H](Oc1cc(-c2cnn(C3CCNCC3)c2)cnc1N)c1c(Cl)ccc(F)c1Cl` (concentration unit: uM), which difference (concentration: 0.25) is on record?
The difference was 0.0337.

What about the difference (concentration: 1) of the same molecule?
Its difference is -0.111.

What about the difference (concentration: 2.5) of the same molecule?
Its difference is -0.0387.

And the difference (concentration: 5)?
Its difference is 0.194.

And the difference (concentration: 10)?
Its difference is 0.228.

For `C[C@@H]1C[C@H](N)C[C@H](c2ccncc2NC(=O)c2ccc(F)c(-c3c(F)cccc3F)n2)C1`, which difference (concentration: 1) is on record?
The difference was 0.00842.

And the difference (concentration: 2.5)?
Its difference is 0.0956.

What about the difference (concentration: 5) of the same molecule?
Its difference is 0.0409.

What about the difference (concentration: 10) of the same molecule?
The difference was 0.137.

What about the difference (concentration: 25) of the same molecule?
The difference was 0.227.

`O=c1[nH]cc(F)c(=O)[nH]1` (concentration unit: uM) was tested. Which difference (concentration: 1) did it give?
Its difference is -0.0723.

And the difference (concentration: 2.5)?
Its difference is -0.0395.

And the difference (concentration: 5)?
Its difference is -0.107.

And the difference (concentration: 10)?
Its difference is -0.0707.

What about the difference (concentration: 25) of the same molecule?
Its difference is -0.0709.

How did the difference (concentration: 10) turn out when `Cn1c(=O)n(-c2ccc(C(C)(C)C#N)cc2)c2c3cc(-c4cnc5ccccc5c4)ccc3ncc21` (concentration unit: nM) was run?
The difference was 0.158.

What about the difference (concentration: 50) of the same molecule?
The difference was 0.191.

And the difference (concentration: 100)?
Its difference is 0.157.

What about the difference (concentration: 250) of the same molecule?
Its difference is 0.0684.

What about the difference (concentration: 500) of the same molecule?
Its difference is 0.0286.

Which difference (concentration: 25) does the source give for `COc1cccc2c1C(=O)c1c(O)c3c(c(O)c1C2=O)C[C@@](O)(C(=O)CO)C[C@@H]3O[C@H]1C[C@H](N)[C@H](O)[C@H](C)O1` (concentration unit: nM) here?
Its difference is 0.0124.

What about the difference (concentration: 100) of the same molecule?
The difference was 0.112.

What about the difference (concentration: 250) of the same molecule?
Its difference is 0.0484.

What about the difference (concentration: 1000) of the same molecule?
The difference was 0.0826.

And the difference (concentration: 2500)?
Its difference is 0.218.
